Laboratory results reported in ChEMBL document CHEMBL1961873, “Compounds: GSK PKIS; Assays: Nanosyn kinase panel” (2012).
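Further: reported values are mean percent inhibition of SRPK1.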

Each molecule was assayed against SRSF protein kinase 1 (Homo sapiens) (UniProt Q96SB4). Conditions: at 1 µM.
Sequence of SRSF protein kinase 1 (Homo sapiens) (Q96SB4 whole entry): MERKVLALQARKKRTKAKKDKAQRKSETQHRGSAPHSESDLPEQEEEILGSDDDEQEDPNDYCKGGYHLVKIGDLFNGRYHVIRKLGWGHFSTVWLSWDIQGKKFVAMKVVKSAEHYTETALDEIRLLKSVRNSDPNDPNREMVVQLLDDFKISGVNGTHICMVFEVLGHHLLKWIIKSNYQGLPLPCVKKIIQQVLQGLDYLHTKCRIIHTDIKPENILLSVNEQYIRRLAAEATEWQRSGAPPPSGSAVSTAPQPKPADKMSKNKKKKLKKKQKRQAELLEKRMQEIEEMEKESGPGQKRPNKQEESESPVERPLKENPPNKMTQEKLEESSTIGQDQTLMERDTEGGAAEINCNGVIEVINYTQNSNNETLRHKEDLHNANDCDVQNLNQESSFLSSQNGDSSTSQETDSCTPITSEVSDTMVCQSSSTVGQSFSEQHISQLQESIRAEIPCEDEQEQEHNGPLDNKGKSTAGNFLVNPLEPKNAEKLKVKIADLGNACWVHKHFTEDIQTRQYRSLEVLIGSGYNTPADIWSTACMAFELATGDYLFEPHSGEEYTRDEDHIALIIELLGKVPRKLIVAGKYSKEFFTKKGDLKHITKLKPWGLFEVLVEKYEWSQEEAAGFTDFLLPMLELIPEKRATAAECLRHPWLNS
Molecule `ON=C1CCc2cc(-c3nc(C4CCNCC4)[nH]c3-c3ccncc3)ccc21` has an inhibition of -5.28%.
`O=C1Nc2ccc(-c3cccnc3)cc2C1=Cc1cc(Br)c(O)c(Br)c1` showed an inhibition of -2.45%.
`CCOc1nccc2c1nc(-c1nonc1N)n2CC` showed an inhibition of 6.12%.
Molecule `c1ccc(Cc2nc3ccc(Nc4ncnc5ccccc45)cc3[nH]2)cc1` has an inhibition of 1.41%.
`O=C(Nc1ccc(Oc2ccc3[nH]c(NC(=O)c4ccco4)nc3c2)cc1)Nc1cc(C(F)(F)F)ccc1F` was tested, and the inhibition was 5.87%.
Work on `FC(F)(F)c1ccc(-c2nn3ncccc3c2-c2ccnc(Nc3ccc4c(c3)OCCO4)n2)cc1` yielded an inhibition of 13%.
Work on `COc1cc2ncnc(Nc3ccc(C)c(O)c3)c2cc1OC` yielded an inhibition of -0.28%.
With `c1ccc(Nc2ncc(-c3ccccc3)o2)cc1` the inhibition was -2.19%.
Work on `Cc1ccc(NC(=O)CC2CC2)cc1-c1ccc(C(=O)NCC2CC2)cc1` yielded an inhibition of 1.32%.
`OCc1ccc(-c2nc(-c3ccccn3)c(-c3ccc4c(c3)OCO4)[nH]2)cc1` gave an inhibition of -3.19%.
`Cc1ccc(Nc2ccnc(Nc3cccc(C(N)=O)c3)n2)cc1O` showed an inhibition of 1.41%.
Molecule `CN(c1ccc(NC(=O)Nc2ccc(OC(F)(F)F)cc2)cc1)c1ccnc(Nc2cccc(S(N)(=O)=O)c2)n1` has an inhibition of 1.1%.
`CN(C)C(=O)O[C@@H]1CN[C@@H](C#Cc2cc3ncnc(Nc4ccc(OCc5cccc(F)c5)c(Cl)c4)c3s2)C1` showed an inhibition of -5.46%.
`NS(=O)(=O)c1ccc(Nc2cc(-c3cccc(O)c3)n[nH]2)cc1` showed an inhibition of -2.8%.
`Cc1ccc2c(-c3ccnc(Nc4cccc(C(F)(F)F)c4)n3)c(-c3ccccc3)nn2n1` was tested, and the inhibition was -2.03%.
With `COC(=O)Nc1nc2cc(Oc3ccc(NC(=O)Nc4cccc(Br)c4)cc3)ccc2[nH]1` the inhibition was -2.45%.
